Assay results from PubChem BioAssay (Tox21).
Values joined by “and” are separate entries in the source; they are usually repeats but may differ in a detail not shown here. Equal entries are not always repeated. A number with no mark means an inactive call. Where a call stands in place of a potency, no number is given. Active and inactive are the calls of the source. Calls follow the shape of the full dose curve.

Biological target: Androgen receptor (Homo sapiens) (UniProt P10275)
Experiment: qHTS assay to identify small molecule agonists of the androgen receptor (AR) signaling pathway in the presence of an antagonist (AID 1259381); also: nearly all actives have a fitted effect of over 15% in size
Settings: MDA-kb2 MMTV-luciferase, AR agonist + nilutamide, 16 h; series mostly up to 92.4 µM
Description: National Center for Advancing Translational Sciences [NCATS] NIH Chemical Genomics Center [NCGC] U.S. Environmental Protection Agency [EPA] National Institutes of Environmental Health Sciences [NIEHS] National Toxicology Program [NTP] Assay overview: Androgen receptor (AR) is an important member of nuclear receptor family. Its signaling plays a critical role in AR-dependent prostate cancer and other androgen related diseases. Considerable attention has been given in the past decades to develop methods to study and screen for the environmental chemicals that have the potential to interfere with metabolic homeostasis, reproduction, developmental and behavioral functions. Therefore AR binding assay for screening against androgen agonists and antagonists can be used to identify potential endocrine disruptors. MDA-kb2 cells (from ATCC, deposited by Wilson et al.) are human breast carcinoma cells that were stably transfected with a luciferase reporter gene under control of the MMTV promoter that contains response elements for both androgen receptor (AR) and glucocorticoid receptor (GR). This particular screening for measuring luciferase reporter gene activity using MDA-kb2 cells against Tox21 10K library compounds is a confirmation study on agonist mode screening in the presence of AR-antagonist compound (Nilutamide) at 3.0uM final concentration.
Assay Protocol Summary: MDA-kb2 cells (cells cultured without CO2) were dispensed at 3,000 cells/well in 4uL of culture medium into white wall/solid-bottom 1536-well plates (Corning Life Sciences, Corning, NY) using a Multidrop Combi (Thermo Fisher Scientific Inc., Waltham, MA) dispenser. The assay plates were incubated at 37C and 0% CO2 for 5hr. One uL of 3.0uM (final concentration) Nilutamide or assay buffer was added using two separate tips of Flying Reagent Dispenser (FRD, Aurora Discovery, San Diego, CA). Then 23nL of compounds dissolved in DMSO at 15 concentrations and positive controls were transferred to the assay plates using a Pintool station (Wako, San Diego, CA). The assay plates were incubated at 37C and 0% CO2 for 16hr. For luciferase read, 4uL/well ONE-Glo reagent (Promega Corporation, Madison, WI) was added to each well of the assay plates using FRD. After 30min incubation at room temperature, the luminescence signal was measured using a ViewLux plate reader (PerkinElmer, Shelton, CT).
Potency is read from the fitted curve at half-maximal effect.

Androgen receptor (Homo sapiens), sequence (P10275 whole entry, looked up): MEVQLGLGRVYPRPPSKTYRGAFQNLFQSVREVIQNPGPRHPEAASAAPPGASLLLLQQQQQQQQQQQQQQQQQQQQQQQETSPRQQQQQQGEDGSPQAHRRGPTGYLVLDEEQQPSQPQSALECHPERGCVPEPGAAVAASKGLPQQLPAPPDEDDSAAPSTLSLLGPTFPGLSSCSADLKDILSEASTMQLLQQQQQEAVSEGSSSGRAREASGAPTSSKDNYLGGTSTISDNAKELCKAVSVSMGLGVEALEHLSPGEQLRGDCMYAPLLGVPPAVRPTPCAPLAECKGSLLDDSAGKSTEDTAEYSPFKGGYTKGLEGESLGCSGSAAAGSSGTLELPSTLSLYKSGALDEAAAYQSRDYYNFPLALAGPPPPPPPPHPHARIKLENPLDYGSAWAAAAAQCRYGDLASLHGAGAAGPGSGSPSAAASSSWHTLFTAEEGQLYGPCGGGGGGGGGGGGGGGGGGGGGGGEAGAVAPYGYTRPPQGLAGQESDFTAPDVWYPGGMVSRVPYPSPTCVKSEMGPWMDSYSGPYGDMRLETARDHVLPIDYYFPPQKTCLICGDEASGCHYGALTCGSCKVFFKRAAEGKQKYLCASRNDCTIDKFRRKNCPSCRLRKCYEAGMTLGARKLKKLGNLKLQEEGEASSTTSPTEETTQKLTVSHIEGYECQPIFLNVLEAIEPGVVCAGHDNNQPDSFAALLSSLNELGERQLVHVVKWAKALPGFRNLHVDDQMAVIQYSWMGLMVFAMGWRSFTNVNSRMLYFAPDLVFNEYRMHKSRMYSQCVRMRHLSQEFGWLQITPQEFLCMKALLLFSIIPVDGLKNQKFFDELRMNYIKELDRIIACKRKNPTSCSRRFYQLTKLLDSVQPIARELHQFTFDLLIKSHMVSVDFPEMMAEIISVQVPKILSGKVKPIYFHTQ

Question: With `N#CCCO` as the compound, how does the Potency read?
Answer: The Potency was “inactive”.

Question: `COS(=O)(=O)c1ccc(C)cc1` was tested. Which Potency did it give?
Answer: Its Potency is “inactive”.

Question: With `N#CCCSCCC#N` as the compound, how does the Potency read?
Answer: The Potency was “inactive”.

Question: How did the Potency turn out when `O=[N+]([O-])c1ccc2ccc3cccc4ccc1c2c34` was run?
Answer: The Potency was “inactive”.

Question: Which Potency does the source give for `CCN(CC)c1c([N+](=O)[O-])cc(C(F)(F)F)c(N)c1[N+](=O)[O-]` here?
Answer: Its Potency is “inactive”.

Question: With `CCOP(=O)(NC(C)C)Oc1ccc(SC)c(C)c1` (stereo not given) as the compound, how does the Potency read?
Answer: Its Potency is “inactive”.

Question: How did the Potency turn out when `O=c1oc2ccccc2c(O)c1Cc1c(O)c2ccccc2oc1=O` was run?
Answer: The Potency was “inactive”.

Question: For `C[C@]12Cc3nonc3C[C@@H]1CC[C@@H]1[C@@H]2CC[C@@]2(C)[C@H]1CC[C@]2(C)O`, which Potency is on record?
Answer: Its Potency is 0.0237 µM (active).

Question: `Cc1cc(N=Nc2ccccc2C)ccc1N` was tested. Which Potency did it give?
Answer: Its Potency is “inactive”.

Question: With `ClC1=C(Cl)[C@]2(Cl)[C@@H]3[C@@H](Cl)[C@@H](Cl)C[C@@H]3[C@@]1(Cl)C2(Cl)Cl` as the compound, how does the Potency read?
Answer: Its Potency is “inactive”.

Question: For `CCOP(=S)(OCC)SCS(=O)(=O)C(C)(C)C`, which Potency is on record?
Answer: The Potency was “inactive”.

Question: For `C[C@@H]1O[C@@H](O[C@H]2C[C@@H](O)[C@]3(CO)[C@H]4[C@H](O)C[C@]5(C)[C@@H](C6=CC(=O)OC6)CC[C@]5(O)[C@@H]4CC[C@]3(O)C2)[C@H](O)[C@H](O)[C@H]1O`, which Potency is on record?
Answer: Its Potency is 366 nM (active) and 168 nM (active).

Question: Which Potency does the source give for `CNC(C)Cc1ccc2c(c1)OCO2` (stereo not given) here?
Answer: The Potency was “inactive”.

Question: How did the Potency turn out when `O=C1C=CC(=O)c2ccccc21` was run?
Answer: Its Potency is “inactive”.

Question: Which Potency does the source give for `O=C1c2ccccc2C(=O)C1C(=O)C(c1ccccc1)c1ccc(Cl)cc1` (stereo not given) here?
Answer: The Potency was “inactive”.

Question: For `C[CH2][Hg][N]1C(=O)C2C(C1=O)C1(Cl)C(Cl)=C(Cl)C2(Cl)C1(Cl)Cl` (stereo not given), which activation is on record?
Answer: Its activation is -7.84% [at 19 µM].

Question: With `CC(=O)/C=C/c1ccc2c(c1)OCO2` as the compound, how does the Potency read?
Answer: Its Potency is “inactive”.

Question: How did the Potency turn out when `CC(C)C(=O)Cl` was run?
Answer: Its Potency is “inactive”.

Question: Which Potency does the source give for `C[C@]12CC[C@H](O)C[C@H]1CC[C@@H]1[C@@H]2C[C@@H](O)[C@]2(C)[C@@H](C3=CC(=O)OC3)CC[C@]12O` here?
Answer: Its Potency is 2.73 µM (active).

Question: `CN(CCCC(=O)c1cccnc1)N=O` was tested. Which Potency did it give?
Answer: Its Potency is “inactive”.

Question: With `SCc1ccco1` as the compound, how does the Potency read?
Answer: The Potency was “inactive”.

Question: With `Oc1cc(Cl)c(Cl)c(Cl)c1` as the compound, how does the Potency read?
Answer: Its Potency is “inactive”.

Question: `N#Cc1ccccc1N` was tested. Which Potency did it give?
Answer: The Potency was “inactive”.

Question: How did the Potency turn out when `C[C@@H]1CC[C@@]2(OC1)O[C@H]1[C@@H](O)[C@H]3[C@@H]4CC[C@H]5C[C@@H](O[C@@H]6O[C@H](CO)[C@H](O[C@@H]7O[C@H](CO)[C@@H](O)[C@H](O[C@@H]8OC[C@@H](O)[C@H](O)[C@H]8O)[C@H]7O[C@@H]7O[C@H](CO)[C@@H](O)[C@H](O[C@@H]8O[C@H](CO)[C@@H](O)[C@H](O)[C@H]8O)[C@H]7O)[C@H](O)[C@H]6O)[C@H](O)C[C@]5(C)[C@H]4CC[C@]3(C)[C@H]1[C@@H]2C` was run?
Answer: The Potency was “inactive”.

Question: How did the Potency turn out when `O=[N+]([O-])c1cc(Cl)ccc1Cl` was run?
Answer: The Potency was “inactive”.

Question: Which Potency does the source give for `COP(=O)(CCC(=O)NCO)OC` here?
Answer: The Potency was “inactive”.

Question: For `BrCC(Br)c1ccccc1` (stereo not given), which Potency is on record?
Answer: The Potency was “inactive”.

Question: Which Potency does the source give for `N#Cc1ccc(O)cc1` here?
Answer: Its Potency is “inactive”.

Question: With `COP(=O)(OC)SCn1c(=O)oc2cc(Cl)cnc21` as the compound, how does the Potency read?
Answer: The Potency was “inactive”.

Question: With `COC(=O)N(C(=O)N1COC2(C(=O)OC)Cc3cc(Cl)ccc3C2=N1)c1ccc(OC(F)(F)F)cc1` (stereo not given) as the compound, how does the Potency read?
Answer: Its Potency is “inactive”.

Question: `CC(O)C#N` (stereo not given) was tested. Which Potency did it give?
Answer: The Potency was “inactive”.

Question: For `Oc1c(Cl)c(Cl)cc(Cl)c1Cl`, which Potency is on record?
Answer: The Potency was “inactive”.

Question: `[CH3][Hg][Cl]` was tested. Which Potency did it give?
Answer: The Potency was “inactive”.

Question: For `CC(C)(c1ccc(O)c(-c2ccccc2)c1)c1ccc(O)c(-c2ccccc2)c1`, which Potency is on record?
Answer: The Potency was “inactive”.

Question: For `c1cc[c]([Sb]([c]2ccccc2)[c]2ccccc2)cc1`, which Potency is on record?
Answer: The Potency was “inactive”.

Question: With `O=[N+]([O-])c1cc([N+](=O)[O-])c2ccccc2c1` as the compound, how does the Potency read?
Answer: Its Potency is “inactive”.

Question: Which Potency does the source give for `CC[C@H]1C[C@@H]2C[C@H]3c4[nH]c5ccc(OC)cc5c4CCN(C2)[C@@H]13` here?
Answer: The Potency was “inactive”.

Question: With `CC(=O)C(Cl)(Cl)Cl` as the compound, how does the Potency read?
Answer: The Potency was “inactive”.

Question: `N#CC(Cl)Cl` was tested. Which Potency did it give?
Answer: Its Potency is 47.3 µM (active).

Question: Which Potency does the source give for `Clc1ccc(Oc2ccccc2)cc1` here?
Answer: The Potency was “inactive”.
